# Rab9 promoter act: qHTS Assay for Rab9 Promoter Activators | Huh7 Rab9 promoter-luciferase reporter, luminescence, 24 h | Potency, µM (titrated, usually from 9.22 µM), without a hit: top-dose activation, negative = inhibition, most hits filed as activators | hit rate 2.8% among 320,000 | AID 485297, 2010; also: % of control where 0% means no effect; nearly all actives have a fitted effect of over 60% in size
#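 Luminescence from Amplite-detected luciferase (10 minutes, ambient) reports Rab9 promoter activation. Before that, stable Rab9-luciferase Huh7 cells (1500/well, reduced-serum OP-MEM I plus 10% FBS) were exposed to compound for 24 hours at 37C.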
# SMN2 splice up: qHTS Assay for Enhancers of SMN2 Splice Variant Expression. HEK293 SMN2-luciferase splicing reporter, luminescence, 30-36 h. Potency, µM (doses to about 46.1 µM), for the others: at the top dose activity change, positive = activation, most hits filed as activators. hit rate 2.8% among 210,000. AID 1458, 2008; also: % of control where 0% means no effect; nearly all actives have a fitted effect of over 55% in size
#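 HEK293 cells carry an SMN2 minigene-luciferase reporter in which exon 7 inclusion puts luciferase in frame. Cells were seeded at 2000 cells/well, attached for 10-12 hours, then exposed to compounds for 30-36 hours at 37C before ONE-Glo luminescence.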
# FLuc modulator: qHTS profiling assay for firefly luciferase inhibitor/activator using purifed enzyme and Km concentrations of substrates (counterscreen for miR-21 project). Luciferin 4-monooxygenase (Photinus pyralis), P08659. purified FLuc, Km substrates, luminescence inhibition. Potency, µM (doses to about 57.5 µM), for inactives: at the top dose activity change, negative = inhibition, hits mostly inhibitors. hit rate 6.9% among 360,000;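 also: plate controls were vehicle for no effect and reference inhibitor for full effect; nearly all actives have a fitted effect of over 55% in size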
# Target sequence (P08659 whole entry, looked up): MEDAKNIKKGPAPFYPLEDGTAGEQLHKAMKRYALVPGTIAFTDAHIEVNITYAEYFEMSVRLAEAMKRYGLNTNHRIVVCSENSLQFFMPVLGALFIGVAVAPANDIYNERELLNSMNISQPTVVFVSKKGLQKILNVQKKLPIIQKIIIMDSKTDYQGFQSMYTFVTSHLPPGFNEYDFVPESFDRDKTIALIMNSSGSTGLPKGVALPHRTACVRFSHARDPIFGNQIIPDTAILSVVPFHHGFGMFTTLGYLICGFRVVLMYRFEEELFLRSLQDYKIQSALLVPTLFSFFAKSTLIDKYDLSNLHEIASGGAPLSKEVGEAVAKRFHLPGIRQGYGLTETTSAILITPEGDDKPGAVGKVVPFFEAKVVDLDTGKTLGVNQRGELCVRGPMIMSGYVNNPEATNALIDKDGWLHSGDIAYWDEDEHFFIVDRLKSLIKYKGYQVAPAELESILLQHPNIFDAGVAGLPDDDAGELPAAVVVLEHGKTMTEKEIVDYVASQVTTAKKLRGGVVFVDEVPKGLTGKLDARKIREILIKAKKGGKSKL
#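 Purified P. pyralis luciferase, 10 nM final, with Km-level 10 uM D-luciferin and 10 uM ATP in 50 mM Tris acetate pH 7.5, 10 mM Mg acetate, 0.01% Tween-20, 0.05% BSA; 6-point qHTS titration about 60 µM downward; luminescence read.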
# ELG1 repair inh: qHTS screen for small molecules that inhibit ELG1-dependent DNA repair in human embryonic kidney (HEK293T) cells expressing luciferase-tagged ELG1; hit rate 2.3% among 330,000; AID 504467, 2011; Potency, µM (top dose mostly 46.1 µM), for the others: at the top dose activity change, negative = inhibition, usual class: inhibitors; HEK293T ELG1-luciferase reporter, luminescence, 16 h; DNA damage induced by 5-fluorouridine; also: % is scaled to controls: 0 for no effect and ±100 for the full control effect; nearly all actives have a fitted effect of over 55% in size
#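 In this reporter screen, reduction of luminescence relative to DMSO vehicle indicated activity. Compounds and 5-fluorouridine were added together to 2,000 cells per well, incubated for 16 hr at 37 °C, then developed with ONE-Glo.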
# NPC1 prom act: qHTS Assay for NPC1 Promoter Activators; Huh7 NPC1 promoter luciferase reporter, 24 h; Potency, µM (doses to about 9.22 µM), without a hit: top-dose activation, hits mostly activators; hit rate 2.4% among 320,000; also: % of control where 0% means no effect; nearly all actives have a fitted effect of over 60% in size
#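 Luminescence read-out of NPC1 promoter-driven luciferase in stably transfected Huh7 cells; compounds delivered in DMSO and left 24 h at 37C, 5% CO2, qHTS titration format.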
# ELG1 genotoxic: qHTS screen for small molecules that induce genotoxicity in human embryonic kidney (HEK293T) cells expressing luciferase-tagged ELG1; HEK293T ELG1-luciferase reporter, luminescence, 16 h; Potency, µM (doses to about 46 µM), inactives show at the highest dose activity change, positive = activation, most hits filed as activators; hit rate 1.3% among 330,000; also: % of control where 0% means no effect; nearly all actives have a fitted effect of over 60% in size
#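 Quantitative HTS format in 1536-well plates. HEK293T ELG1-luciferase reporter cells receive test compound and are incubated 16 hr at 37 °C, 5% CO2; ONE-Glo added, 30 min room temperature, then luminescence read.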
# Numbers without * were called inactive; ? = inconclusive; / = no result shown; [ ] = another dose, or the depositor's remark. Sampled rows, rich in hits. Any-hit rate of the full collection: about 9.3%. Calls follow the shape of the dose curve; as a rule, active = well fitted curve in the direction sought with a large enough effect; inconclusive = small, poorly fitted or top-dose-only effect, or another doubt; inactive = no such curve, though single readings can be large; an effect the other way counts as inactive or inconclusive. Potency is read from the fitted curve at half-maximal effect.
SMILES,Rab9 promoter act,SMN2 splice up,FLuc modulator,ELG1 repair inh,NPC1 prom act,ELG1 genotoxic
O=C(CSc1ccccn1)c1ccc(F)cc1,?,23%,19µM*,?,?,?
O=C(Nc1ccc(F)cc1)N1CCCCCC1,8%,/,-19%,?,13%,17%
COc1c(C)cc(Br)cc1C(=O)Nc1ccc(-c2nc3ncccc3o2)cc1,/,7%,-3%,/,/,/
CN1CCN(C(=O)C2=C[C@@H](C(C)(C)C)C[C@@H](OCc3ccc(CO)cc3)O2)CC1,-6%,/,0%,14%,2%,6%
Cc1cnc(C(=O)Nc2nccs2)cn1,3.2µM*,8%,?,?,?,24%
Cc1ccc(COn2c(-c3ccc(Cl)cc3)nc3ccc([N+](=O)[O-])cc32)cc1,?,?,17µM*,?,?,17%
CCc1c(C)[nH]c(C(=O)OCc2ccccc2)c1C,?,/,?,?,21%,?
O=C(CSc1ccc(-c2ccc(-n3cccn3)cc2)nn1)Nc1ccccc1F,2%,/,0.6µM*,?,13%,?
O=C(Nc1cc(S(=O)(=O)N2CCOCC2)ccc1Cl)c1cc([N+](=O)[O-])ccc1Cl,/,/,/,?,/,-5%
O=C(Nc1nc2cc3c(cc2s1)OCCO3)C1CCCCC1,0.32µM*,/,0.43µM*,?,0.5µM*,?
CNc1sc(C(=O)c2cccs2)c(N)c1-c1nc2ccccc2s1,2.8µM*,5µM*,2.7µM*,?,4µM*,?
CC(Sc1ncc(C(F)(F)F)cc1Cl)C(=O)NCC1CCCO1 (stereo unspecified),1%,/,2%,-19%,-4%,-2%
Cc1cc(C(=O)Nc2ccc(Br)cc2)cs1,0.63µM*,/,19µM*,?,?,6.5µM*
NCCC[C@@H](CC(=O)N[C@@H]1CCNC[C@H]1C(=O)N[C@H](CC(=O)N[C@@H](CCC(=O)O)CC(=O)O)Cc1c[nH]c2ccccc12)NC(=O)C[C@H](Cc1ccccc1)NC(=O)[C@@H]1CNCC[C@H]1N,/,0%,/,/,/,/
COc1ccc(NC(=O)c2ccc(OCC3CCCO3)cc2)cc1OC (stereo unspecified),17%,/,15µM*,0%,-1%,10%
O=C(NC1CCCC1)c1ccc(CSc2nc3cccnc3n2Cc2ccc(F)cc2)cc1,/,/,-8%,/,/,/
COc1cccc(Nc2nc(-c3cccc(N4C(=O)c5ccccc5C4=O)c3)cs2)c1,7%,21%,2.4µM*,1%,13%,8%
O=C(O)Cc1sc(Nc2ccccc2Cl)nc1-c1ccccc1,/,69%,3.4µM*,/,/,/
CNc1ncnc2c1ncn2[C@H]1C[C@H](O)[C@@H](CO)O1,/,-2%,/,/,/,/
Cn1cccc1/C=N/NC(=O)c1sc2cc(Cl)ccc2c1Cl,1%,/,0%,16%,-2%,11%
CCN(CC)S(=O)(=O)c1cccc(N=Nc2c(O)c3ccccc3oc2=O)c1,16%,/,27µM*,?,28%,-2%
C=CCC[C@@H](Cc1ccc(F)cc1)C(=O)OC[C@H](C)NC(=O)[C@@H](CC=C)CC(=O)N(CCO)Cc1ccccc1,/,/,/,?,/,-4%
CCOC(=O)c1cccc(NC(=O)[C@@H](c2ccccc2)N2Cc3ccccc3C2=O)c1,/,3%,-6%,/,/,/
N#Cc1c(/N=C/c2ccc(-c3ccc(C(=O)O)c(Cl)c3)o2)sc2c1CCCC2,-4%,/,2.4µM*,?,1%,8%
Cc1ccc(/C=N/NC(=O)c2n[nH]c3c2CCCC3)cc1,-6%,/,2.4µM*,?,?,6.5µM*
SMILES,Rab9 promoter act,SMN2 splice up,FLuc modulator,ELG1 repair inh,NPC1 prom act,ELG1 genotoxic
Nc1c(-c2ccccc2)cnn1-c1cccc(Cl)c1,1.4µM*,/,3.4µM*,?,1.1µM*,?
COCC(=O)Nc1ccc(-c2cn3cccnc3n2)cc1,21%,-11%,?,?,1%,15%
COc1ccccc1CNC(=O)COC(=O)c1c(C)nn(-c2ccccc2)c1Cl,4%,/,0%,?,-6%,-4%
CCOc1ccc2nc(NC(=S)N(C)C)sc2c1,0.79µM*,4µM*,1.3µM*,?,0.71µM*,0.37µM*
CSc1nc2sc(-c3ccccc3)cc2c(=O)n1N,0.63µM*,2.8µM*,?,?,1.3µM*,?
CC(/C=C/c1ccc(O)cc1)=N/O,9%,?,?,23µM*,13%,0%
CCC(=O)Nc1nnc(-c2ccc(OC)cc2)o1,1%,15%,24µM*,?,13%,7%
O=C(NCc1ccccc1)c1c2c(nc3ccccc13)C(=O)N(C1CCCCC1)C2,/,/,0%,/,/,/
Cc1ccc(-c2nnn3c2nc(NCCc2ccccc2)c2ccccc23)cc1,/,7%,-2%,/,/,/
O=C(c1ccccc1)c1ccccc1NC(=O)C1CCCN1Cc1ccccc1 (stereo unspecified),-10%,/,-2%,?,-4%,-7%
O=c1[nH]c2cc3c(cc2cc1CN(Cc1ccco1)C(=S)NCC1CCCO1)OCCO3 (stereo unspecified),-1%,/,-2%,1%,-8%,-2%
COc1ccc(CC(=O)Nc2nc(-c3ccccc3)c(C(C)=O)s2)cc1OC,-10%,/,-2%,18µM*,0%,-2%
CC(=O)c1c(C)[nH]c(C(=O)Nc2ccc(C)c(C)c2)c1C,1.4µM*,/,11µM*,?,?,10µM*
Cc1ccc2c(C(=O)CN3CC(C)CC(C)C3)c(C)[nH]c2c1 (stereo unspecified),-1%,/,-1%,5%,-1%,-4%
CCN(CC)S(=O)(=O)c1cc(NC(=O)CSc2nc3c(cc2C#N)C(=O)CC(C)(C)C3)ccc1C,-12%,-72%,0%,21µM*,-14%,-17%

# Screening results (PubChem BioAssay)
